# Assay results from the supplement of paper PMC10849652.
# Targets with a hit are over-represented here; the source holds about 7,900 in all. About 0.6% of all pairs of compound and target were hits. A number with no mark means an inactive call.
# Key:
# Test in all cases: log2 fold change, soluble protein after heating vs DMSO (PISA); higher = thermal stabilisation; K562 cells, 10 uM, 30 min; active = over 0.2 and 3.5 SD of the protein, either way, in both replicates (recomputed)
# erlotinib = compound: C#Cc1cccc(Nc2ncnc3cc(OCCOC)c(OCCOC)cc23)c1 [erlotinib]
# Procedure, shortened: (§1)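 K562 cells at 2×10^6 cells/mL were treated for 30 min with 10 μM compound, and aliquots were heated for 3 min over 48°C-58°C before pooling. Extraction used PBS with 0.5% NP-40 at 4°C, and soluble protein was the supernatant after 21,000xg for 90 min, measured by TMTpro 16plex LC-MS/MS with channel sums equalised. Thermal stability values, relative to control samples and from duplicates, are log2 fold changes.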
# [1] = compound: C/C(=N\NC(=O)C1=CC(=CC=C1)S(=O)(=O)N2CCOCC2)/C3=C(C=CC(=C3)Cl)O
# Procedure, shortened: as §1
# [2] = compound: C1=CC(=C(C=C1Cl)C2=NC3=NC=CN=C3C(=N2)NC4=CC=NC=C4)F
# Procedure, shortened: as §1
# [3] = compound: C1=CC(=CC=C1C2=NC3=C(N2)C=C(C=C3)C(=O)N)OC4=CC=C(C=C4)Cl
# Procedure, shortened: as §1
# [4] = compound: C1=CC2=C(C=CC(=C2)/C=C\3/C(=O)NC(=NCC4=CC=CS4)S3)N=C1
# Procedure, shortened: as §1
# [5] = compound: C1=CC2=NC=CN=C2C=C1/C=C/3\C(=O)NC(=O)S3
# Procedure, shortened: as §1
# [6] = compound: C1=CC=C(C=C1)C2=NC(=C(N2)C3=CC=NC=C3)C4=CC(=C(C=C4)Cl)O
# Procedure, shortened: as §1
# [7] = compound: C1=CC=C2C(=C1)C3=NNC4=CC=CC(=C43)C2=O
# Procedure, shortened: as §1
# [8] = compound: C1CCN(C1)C(=O)NC2=CC=CC(=C2)NC3=NC=C(C(=N3)NCCC4=CN=CN4)Br
# Procedure, shortened: as §1
# [9] = compound: C1CN(CCC1(CC2=CC=C(C=C2)Cl)N)C3=NC=NC4=C3C=CN4
# Procedure, shortened: as §1
# UniProt Q96EV8, sequence (Q96EV8 whole entry, looked up): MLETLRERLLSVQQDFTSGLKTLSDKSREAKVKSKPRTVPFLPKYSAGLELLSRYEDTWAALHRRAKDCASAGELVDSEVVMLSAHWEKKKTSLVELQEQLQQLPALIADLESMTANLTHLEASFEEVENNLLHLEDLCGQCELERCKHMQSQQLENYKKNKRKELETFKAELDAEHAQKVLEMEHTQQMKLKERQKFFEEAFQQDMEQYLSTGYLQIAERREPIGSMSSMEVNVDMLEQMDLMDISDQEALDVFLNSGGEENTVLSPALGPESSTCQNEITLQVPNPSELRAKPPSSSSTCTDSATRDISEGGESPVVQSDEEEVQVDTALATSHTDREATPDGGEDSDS
# UniProt Q96DT5, sequence (Q96DT5 whole entry, looked up): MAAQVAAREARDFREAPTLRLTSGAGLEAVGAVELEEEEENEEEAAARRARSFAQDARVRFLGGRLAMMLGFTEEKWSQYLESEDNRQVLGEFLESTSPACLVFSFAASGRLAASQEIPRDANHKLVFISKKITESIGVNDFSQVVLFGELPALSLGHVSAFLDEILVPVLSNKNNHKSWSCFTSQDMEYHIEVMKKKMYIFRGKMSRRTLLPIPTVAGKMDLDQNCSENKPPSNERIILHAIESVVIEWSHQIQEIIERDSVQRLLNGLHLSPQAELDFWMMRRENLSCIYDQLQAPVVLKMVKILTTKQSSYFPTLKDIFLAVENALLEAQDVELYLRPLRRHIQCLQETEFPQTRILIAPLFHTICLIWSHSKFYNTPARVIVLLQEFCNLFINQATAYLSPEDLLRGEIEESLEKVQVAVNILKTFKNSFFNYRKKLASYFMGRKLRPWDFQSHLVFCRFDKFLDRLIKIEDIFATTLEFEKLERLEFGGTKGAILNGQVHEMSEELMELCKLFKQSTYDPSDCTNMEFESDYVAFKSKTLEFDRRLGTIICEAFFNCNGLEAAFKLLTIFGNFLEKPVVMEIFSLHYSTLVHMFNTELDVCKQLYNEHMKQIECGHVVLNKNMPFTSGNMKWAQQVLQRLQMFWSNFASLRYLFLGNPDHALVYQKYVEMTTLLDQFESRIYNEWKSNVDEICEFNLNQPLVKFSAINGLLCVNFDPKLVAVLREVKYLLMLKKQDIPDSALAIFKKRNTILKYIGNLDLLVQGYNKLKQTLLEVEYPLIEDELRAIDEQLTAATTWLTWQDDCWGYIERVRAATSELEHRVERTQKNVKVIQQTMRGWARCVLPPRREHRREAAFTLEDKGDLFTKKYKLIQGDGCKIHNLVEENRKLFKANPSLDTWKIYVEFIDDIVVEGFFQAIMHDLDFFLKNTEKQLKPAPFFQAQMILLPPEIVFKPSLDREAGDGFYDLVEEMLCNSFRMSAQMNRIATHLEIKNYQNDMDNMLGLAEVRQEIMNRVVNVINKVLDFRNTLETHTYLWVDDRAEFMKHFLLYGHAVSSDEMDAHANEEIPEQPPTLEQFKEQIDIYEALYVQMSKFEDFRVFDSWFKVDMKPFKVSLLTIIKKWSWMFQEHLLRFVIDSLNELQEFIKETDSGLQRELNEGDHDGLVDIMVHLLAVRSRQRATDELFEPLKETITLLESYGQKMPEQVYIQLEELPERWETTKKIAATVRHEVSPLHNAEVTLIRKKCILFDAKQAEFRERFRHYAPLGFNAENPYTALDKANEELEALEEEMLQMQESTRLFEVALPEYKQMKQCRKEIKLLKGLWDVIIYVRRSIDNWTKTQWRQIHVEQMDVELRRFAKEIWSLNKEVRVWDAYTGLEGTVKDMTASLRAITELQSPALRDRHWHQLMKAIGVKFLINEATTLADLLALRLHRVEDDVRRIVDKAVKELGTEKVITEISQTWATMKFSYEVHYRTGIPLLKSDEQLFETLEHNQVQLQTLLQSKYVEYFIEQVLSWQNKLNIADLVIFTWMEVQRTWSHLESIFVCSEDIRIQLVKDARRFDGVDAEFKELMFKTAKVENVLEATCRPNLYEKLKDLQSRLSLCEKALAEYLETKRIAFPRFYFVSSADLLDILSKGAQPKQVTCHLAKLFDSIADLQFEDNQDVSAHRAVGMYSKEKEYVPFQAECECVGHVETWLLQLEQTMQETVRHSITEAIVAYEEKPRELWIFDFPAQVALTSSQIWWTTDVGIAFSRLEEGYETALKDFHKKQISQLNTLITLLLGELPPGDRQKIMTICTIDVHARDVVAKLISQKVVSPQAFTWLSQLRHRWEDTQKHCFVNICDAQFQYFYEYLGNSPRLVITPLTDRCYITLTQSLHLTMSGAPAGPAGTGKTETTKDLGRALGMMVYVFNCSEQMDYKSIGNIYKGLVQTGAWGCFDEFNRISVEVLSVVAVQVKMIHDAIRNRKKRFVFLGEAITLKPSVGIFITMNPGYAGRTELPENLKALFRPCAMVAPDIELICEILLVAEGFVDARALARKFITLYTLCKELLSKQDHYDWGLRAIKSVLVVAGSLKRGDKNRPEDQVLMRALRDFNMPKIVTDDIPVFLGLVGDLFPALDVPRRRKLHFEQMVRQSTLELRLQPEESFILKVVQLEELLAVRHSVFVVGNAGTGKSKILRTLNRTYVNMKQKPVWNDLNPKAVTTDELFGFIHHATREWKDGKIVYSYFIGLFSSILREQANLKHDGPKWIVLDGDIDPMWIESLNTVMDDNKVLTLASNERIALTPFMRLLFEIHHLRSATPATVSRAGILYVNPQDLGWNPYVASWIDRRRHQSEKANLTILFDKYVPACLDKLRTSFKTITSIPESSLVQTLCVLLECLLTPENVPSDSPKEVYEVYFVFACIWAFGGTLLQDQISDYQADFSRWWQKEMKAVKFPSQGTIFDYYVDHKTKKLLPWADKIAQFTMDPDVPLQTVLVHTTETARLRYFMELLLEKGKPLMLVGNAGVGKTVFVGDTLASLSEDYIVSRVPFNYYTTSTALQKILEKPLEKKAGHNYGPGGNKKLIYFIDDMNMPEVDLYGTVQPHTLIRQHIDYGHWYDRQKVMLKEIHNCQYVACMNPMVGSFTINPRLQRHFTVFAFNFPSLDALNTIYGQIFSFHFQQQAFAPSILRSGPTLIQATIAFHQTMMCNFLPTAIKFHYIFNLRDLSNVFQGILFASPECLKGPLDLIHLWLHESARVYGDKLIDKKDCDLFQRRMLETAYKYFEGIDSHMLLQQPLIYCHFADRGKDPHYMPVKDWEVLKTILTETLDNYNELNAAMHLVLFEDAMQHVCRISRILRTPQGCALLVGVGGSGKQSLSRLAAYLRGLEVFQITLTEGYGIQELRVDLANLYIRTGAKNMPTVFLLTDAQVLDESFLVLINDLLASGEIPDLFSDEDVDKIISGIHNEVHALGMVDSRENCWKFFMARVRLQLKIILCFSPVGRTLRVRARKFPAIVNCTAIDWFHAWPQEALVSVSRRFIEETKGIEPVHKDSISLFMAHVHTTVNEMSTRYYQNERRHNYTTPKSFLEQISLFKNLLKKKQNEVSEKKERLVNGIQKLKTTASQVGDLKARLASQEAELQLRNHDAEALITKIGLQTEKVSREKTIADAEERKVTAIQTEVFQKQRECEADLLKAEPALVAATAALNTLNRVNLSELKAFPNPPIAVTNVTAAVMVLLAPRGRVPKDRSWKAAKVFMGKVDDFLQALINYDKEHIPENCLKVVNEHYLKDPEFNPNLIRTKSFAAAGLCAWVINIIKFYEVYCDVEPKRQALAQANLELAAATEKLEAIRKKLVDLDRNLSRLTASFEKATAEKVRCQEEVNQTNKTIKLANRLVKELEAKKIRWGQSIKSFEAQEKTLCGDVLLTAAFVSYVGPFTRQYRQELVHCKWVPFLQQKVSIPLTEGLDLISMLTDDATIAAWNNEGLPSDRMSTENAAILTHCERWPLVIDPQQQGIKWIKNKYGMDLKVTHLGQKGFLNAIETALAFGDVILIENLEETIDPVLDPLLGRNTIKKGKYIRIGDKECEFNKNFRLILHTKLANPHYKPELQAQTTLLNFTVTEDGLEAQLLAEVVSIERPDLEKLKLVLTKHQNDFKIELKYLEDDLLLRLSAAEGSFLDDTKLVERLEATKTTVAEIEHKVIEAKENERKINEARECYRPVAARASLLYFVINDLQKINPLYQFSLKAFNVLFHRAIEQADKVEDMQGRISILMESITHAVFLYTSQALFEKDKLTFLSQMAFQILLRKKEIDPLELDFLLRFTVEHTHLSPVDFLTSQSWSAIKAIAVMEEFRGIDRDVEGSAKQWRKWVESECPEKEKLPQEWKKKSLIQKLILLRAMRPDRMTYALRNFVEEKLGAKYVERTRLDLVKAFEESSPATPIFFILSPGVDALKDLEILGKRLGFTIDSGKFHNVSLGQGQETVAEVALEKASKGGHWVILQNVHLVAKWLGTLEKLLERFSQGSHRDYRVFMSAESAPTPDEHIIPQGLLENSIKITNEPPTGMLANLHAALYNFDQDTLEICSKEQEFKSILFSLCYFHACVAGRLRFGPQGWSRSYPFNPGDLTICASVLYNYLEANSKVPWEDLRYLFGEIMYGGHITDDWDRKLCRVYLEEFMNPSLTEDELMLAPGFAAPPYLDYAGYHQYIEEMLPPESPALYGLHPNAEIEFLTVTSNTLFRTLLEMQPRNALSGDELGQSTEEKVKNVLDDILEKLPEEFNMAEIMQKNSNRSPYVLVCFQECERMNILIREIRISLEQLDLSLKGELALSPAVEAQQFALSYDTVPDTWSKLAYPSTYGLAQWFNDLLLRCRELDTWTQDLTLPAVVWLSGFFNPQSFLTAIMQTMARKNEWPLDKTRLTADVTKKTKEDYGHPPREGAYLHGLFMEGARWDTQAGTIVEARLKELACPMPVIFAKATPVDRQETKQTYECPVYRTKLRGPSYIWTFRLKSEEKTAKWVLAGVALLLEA
# UniProt Q9NYP7, sequence (Q9NYP7 whole entry, looked up): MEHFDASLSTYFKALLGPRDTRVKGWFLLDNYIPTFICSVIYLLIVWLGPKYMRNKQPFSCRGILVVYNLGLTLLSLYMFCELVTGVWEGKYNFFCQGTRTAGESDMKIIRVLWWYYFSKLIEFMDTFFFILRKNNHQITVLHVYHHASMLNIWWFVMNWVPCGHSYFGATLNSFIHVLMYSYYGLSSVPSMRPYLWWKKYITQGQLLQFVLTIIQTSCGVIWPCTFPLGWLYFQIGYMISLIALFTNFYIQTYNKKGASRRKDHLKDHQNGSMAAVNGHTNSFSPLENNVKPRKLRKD
Target,log2 fold change (erlotinib),log2 fold change [1],log2 fold change [2],log2 fold change [3],log2 fold change [4],log2 fold change [5],log2 fold change [6],log2 fold change [7],log2 fold change [8],log2 fold change [9]
DNAH11 (UniProt Q96DT5),-0.252,-0.237,0.001,0.085,0.012,-0.023,-0.28,-0.001,0.125,0.119
DOHH (UniProt Q9BU89),-0.001,-0.102,-0.046,0,0.083,-0.183,0.064,0.038,-0.051,0.026
DTWD1 (UniProt Q8N5C7),0.072,0.007,0.002,-0.122,0.018,0.017,-0.039,0.023,0.016,0.044
DYNC1I2 isoform 2 (UniProt Q13409),0.018,0.155,0.057,-0.056,-0.202,-0.013,0.17,0.057,-0.062,0.029
FAM160B1 (UniProt Q5W0V3),0.034,0.085,0.012,-0.007,0.019,0.037,-0.005,0,-0.035,-0.021
ELOVL5 isoform 2 (UniProt Q9NYP7),0.03,0.117,-0.087,-0.005,0.084,0.122,0.068,-0.068,0.031,0.008
EHBP1L1 (UniProt Q8N3D4),-0.005,0.088,0.06,-0.005,0.057,0.026,-0.013,-0.03,-0.1,-0.116
ETNK1 (UniProt Q9HBU6),0.004,0.128,0.244,-0.001,-0.126,0.035,0.037,0.028,-0.033,-0.119
DHPS (UniProt P49366),0,-0.01,0.088,-0.002,-0.034,0.033,0.024,-0.004,-0.007,0.021
ESYT1 isoform 2 (UniProt Q9BSJ8),0.039,0.081,-0.016,-0.05,0.035,-0.069,-0.042,0.043,-0.11,-0.092
DYNC1LI2 (UniProt O43237),0.035,-0.147,-0.257,-0.012,-0.04,-0.073,-0.061,0.049,0.035,-0.052
DHX40 (UniProt Q8IX18),0.019,0.05,-0.008,0.071,0.044,0.092,-0.046,-0.034,-0.071,-0.038
DHCR7 (UniProt Q9UBM7),0.113,0.041,-0.095,-0.056,0.071,0.022,0.038,-0.003,-0.037,0.623 (active)
FAAP100 (UniProt Q0VG06),0.003,0.019,0.246,0.037,0.052,0.17,-0.024,0.023,-0.122,0.004
EXOC5 (UniProt O00471),0.054,0.092,-0.002,-0.044,0.01,0,-0.006,0.015,0.004,-0.015
EOGT (UniProt Q5NDL2),-0.058,-0.018,-0.032,0.002,-0.026,-0.016,-0.032,0.032,0.004,0.04
DNAJC1 (UniProt Q96KC8),0.001,0.096,0.059,0.014,0.082,0.004,-0.021,-0.022,-0.001,0.027
DUS2 (UniProt Q9NX74),-0.002,-0.022,0.043,0.088,0.166,-0.011,-0.009,-0.123,-0.028,0.021
DTNBP1 (UniProt Q96EV8),0.016,0.028,0.038,0.03,0.028,-0.038,-0.043,-0.043,-0.009,0.002
DDX39A (UniProt O00148),0.038,0.027,0.031,-0.03,-0.026,-0.068,-0.026,-0.059,-0.007,-0.019
FAM118B (UniProt Q9BPY3),0.164,0.098,0.195,-0.084,0.123,0,0.044,-0.021,-0.045,-0.023
EXOC4 (UniProt Q96A65),0.131,0.159,0.044,-0.071,0.09,0.033,-0.036,-0.018,-0.02,-0.083
DDX5 (UniProt P17844),0.13,0.101,0.072,0,-0.003,-0.046,0.059,-0.032,-0.061,-0.127
ECPAS (UniProt Q5VYK3),0.058,0.087,0.001,-0.06,0.042,0.009,0.048,-0.01,-0.028,-0.018
DBNL isoform 3 (UniProt Q9UJU6),0.06,0.024,0.034,-0.063,-0.012,0.146,-0.008,-0.004,-0.084,-0.066
DHX36 (UniProt Q9H2U1),-0.089,0.013,-0.08,0.031,-0.072,0.011,0.044,-0.023,0.047,-0.066
FAM122A (UniProt Q96E09),0.095,0.073,0.053,-0.025,-0.068,0.051,-0.019,0.03,0.031,-0.075
CTU1 (UniProt Q7Z7A3),0.05,-0.01,0.079,0.047,0.079,0.011,0.04,0.042,0.032,0.008
CUTA isoform 2 (UniProt O60888),-0.01,-0.066,0,0.033,0,0.003,0.091,-0.054,-0.1,-0.105
ELOVL1 (UniProt Q9BW60),-0.022,0.019,-0.01,-0.059,0.036,0.011,0.069,-0.11,-0.124,0.014
